Rows were chosen to be rich in hits. Some 4.1% of all compounds tested hit in one or more screens of this group.
Casp6 inh: blocks human caspase-6 cleavage activity | AID 686996 | P55212 | inhibition, % at 12.5 µM | purified caspase-6, Z-VEID-R110 cleavage fluorescence | 0.53% of 350,000 active;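 active = mean inhibition across replicates at least about 35%, with every replicate also reaching that limit, limit read from the data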
Target sequence (P55212 24-179 limits assumed): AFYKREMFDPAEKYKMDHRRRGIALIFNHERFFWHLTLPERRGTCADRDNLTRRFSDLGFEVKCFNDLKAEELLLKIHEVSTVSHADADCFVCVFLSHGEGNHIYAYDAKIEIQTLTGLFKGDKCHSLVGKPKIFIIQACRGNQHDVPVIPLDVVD
Target sequence (P55212 194-293 limits assumed): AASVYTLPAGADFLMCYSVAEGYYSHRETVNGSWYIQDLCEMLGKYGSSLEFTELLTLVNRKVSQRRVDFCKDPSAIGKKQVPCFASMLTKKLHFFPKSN
NSD2 inh: NSD2 (human) methyltransferase inhibition | 0.54% of 310,000 active | inhibition, % at 12.5 µM | O96028 | NSD2 peptide methylation, AlphaScreen, 120 min; in the data active = inhibition above about 50%
ALR inh: inhibitors of human sulfhydryl oxidase ALR. P55789. purified ALR, DTT oxidation, H2O2 HRP-luminol luminescence. inhibition, % (test concentration not listed). 3.8% of 290,000 active. AID 485317;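 active = mean replicate inhibition above about 79%, with every replicate also reaching it, limit read from the data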
Target sequence (P55789 whole entry, looked up): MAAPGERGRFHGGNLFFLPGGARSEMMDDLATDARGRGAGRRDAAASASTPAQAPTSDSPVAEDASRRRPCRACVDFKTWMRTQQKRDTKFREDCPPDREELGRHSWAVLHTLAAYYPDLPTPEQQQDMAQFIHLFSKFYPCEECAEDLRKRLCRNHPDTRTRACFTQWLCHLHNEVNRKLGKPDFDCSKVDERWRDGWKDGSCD
CFTR F508del cor: correctors of CFTR F508del function in bronchial epithelial cells. AID 720511. 0.36% of 350,000 active. activity (quench increase), % at 7.58 µM. CFBE cells, YFP halide quenching; stimulated with forskolin plus potentiator P3; % fluorescence drop versus neutral controls;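 active = mean added fluorescence quench of at least 8% versus neutral control, with both replicates also reaching 8%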;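 also: cells transiently co-express mutant CFTR-F508del with the halide-sensitive YFP; corrector assay measuring rescue of mutant channel to the surface after 24 h compound exposure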
Env fusion inh: inhibitors of HIV Env-mediated cell fusion. inhibition, % at 12.3 µM. 1.1% of 360,000 active. HeLa-JRFL Env/CEM21 cell fusion, luciferase;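 active = mean replicate inhibition score of at least 50 and every replicate individually at or above 50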
PglD inh: blocks C. jejuni PglD acetyltransferase activity; purified PglD enzyme, DTNB colorimetric CoA detection; 0.098% of 360,000 active; inhibition, % at 12.5 µM; in the data active = inhibition above about 16%, passing the limit was not always enough
Numbers stand for hits; [ ] = dose if it differs, or a comment.

How did Cc1ccc(C(=O)NC(=C(Cl)Cl)S(=O)(=O)c2ccc(Cl)cc2)cc1 do in these assays?
Casp6 inh: inactive; NSD2 inh: inactive; ALR inh: inactive; CFTR F508del cor: inactive; Env fusion inh: inactive

Results for Cc1ccc(S(=O)(=O)N2CCCCC2)cc1 ?
Casp6 inh: inactive; NSD2 inh: inactive; ALR inh: inactive; CFTR F508del cor: inactive; Env fusion inh: inactive; PglD inh: inactive

Results for CCC(=O)N(C)C[C@H]1Oc2ncc(C3=CCCC3)cc2C(=O)N([C@@H](C)CO)C[C@@H]1C ?
Casp6 inh: inactive; CFTR F508del cor: inactive; Env fusion inh: inactive; PglD inh: inactive

What do the screens show for `C[C@@H]1CN([C@H](C)CO)C(=O)c2cc(NC(=O)Nc3ccc(C(F)(F)F)cc3)ccc2O[C@@H](C)CCCCO[C@H]1CN(C)Cc1ccc(C(F)(F)F)cc1`?
CFTR F508del cor: inactive; Env fusion inh: 64[16.7 µM]; PglD inh: inactive

Results for CC(C)CNC(=O)C1(C)CCCCCN1C(=O)c1cccnc1 (stereo unspecified) ?
Casp6 inh: 56; NSD2 inh: inactive; CFTR F508del cor: inactive; Env fusion inh: inactive; PglD inh: inactive

How did CC(=O)Nc1ccc(N2C(=O)CSC2c2ccccc2[N+](=O)[O-])cc1 (stereo unspecified) do in these assays?
Casp6 inh: inactive; NSD2 inh: inactive; ALR inh: 98; CFTR F508del cor: inactive; Env fusion inh: inactive; PglD inh: inactive

What do the screens show for `S=C(N/N=C/c1ccco1)NC1CC2CCC1C2` (stereo unspecified)?
Casp6 inh: inactive; NSD2 inh: inactive; ALR inh: 98; CFTR F508del cor: inactive; Env fusion inh: inactive; PglD inh: inactive

What do the screens show for `C=CCNC(=O)[C@@H]1[C@H]2C(=O)O[C@H](c3ccccc3)[C@H](c3ccccc3)N2[C@H](c2ccc(OCCO)cc2)[C@@]12C(=O)Nc1ccc(C#CCNC(N)=O)cc12`?
Casp6 inh: inactive; CFTR F508del cor: inactive; Env fusion inh: inactive; PglD inh: inactive

How did O=C(NCc1ccco1)c1ccc(COc2ccccc2Cl)cc1 do in these assays?
NSD2 inh: inactive; ALR inh: 99; PglD inh: inactive

How did c1ccc(Nc2c(-c3ccco3)nc3ccccn23)cc1 do in these assays?
NSD2 inh: inactive; ALR inh: 98; CFTR F508del cor: inactive; Env fusion inh: inactive; PglD inh: inactive

Results for CC(C)c1nc2oc3c(NCCO)ncnc3c2c2c1COC(C)(C)C2 ?
Casp6 inh: inactive; NSD2 inh: inactive; ALR inh: inactive; CFTR F508del cor: 13; Env fusion inh: inactive; PglD inh: inactive

What do the screens show for `COc1ccc2c3c(n(C)c2c1)[C@@H](CO)N(C(=O)CN(C)C)CC31CN(C(=O)C2CCC2)C1`?
CFTR F508del cor: inactive

What do the screens show for `c1ccc(-c2nc(CSc3n[nH]c(-c4cccs4)n3)cs2)cc1`?
NSD2 inh: inactive; ALR inh: 98; Env fusion inh: inactive; PglD inh: inactive

What do the screens show for `O=C(C[C@@H]1CC[C@H](NS(=O)(=O)c2ccc(F)cc2)[C@H](CO)O1)NCc1ccccc1F`?
Casp6 inh: inactive; CFTR F508del cor: inactive

What do the screens show for `O=C(CC1C(=O)NCCN1Cc1ccccc1)NCCN1CCCCC1=O` (stereo unspecified)?
Casp6 inh: inactive; NSD2 inh: inactive; ALR inh: inactive; CFTR F508del cor: inactive; Env fusion inh: inactive; PglD inh: inactive

Results for Cc1ccc(-c2cc(C(=O)N3CCCCCC3)no2)cc1 ?
Casp6 inh: inactive; NSD2 inh: inactive; ALR inh: inactive; CFTR F508del cor: inactive; Env fusion inh: inactive; PglD inh: inactive

How did CCn1nc(CC(C)C)cc1C(=O)N1CCCC(Nc2ccc(F)cc2)C1 (stereo unspecified) do in these assays?
Casp6 inh: inactive; NSD2 inh: inactive; ALR inh: inactive; CFTR F508del cor: inactive; Env fusion inh: inactive; PglD inh: inactive

Results for COc1ccc(NC(=O)Nc2ccc3c(c2)CC(=O)N([C@@H](C)CO)C[C@H](C)[C@@H](CN(C)S(=O)(=O)c2cccs2)O3)cc1 ?
Casp6 inh: inactive; CFTR F508del cor: inactive; Env fusion inh: inactive; PglD inh: inactive

What do the screens show for `C=C1CCN([C@@H](Cc2ccccc2)C(=O)NCCC(C)C)S(=O)(=O)c2ccccc21`?
Casp6 inh: inactive; ALR inh: inactive; CFTR F508del cor: inactive; Env fusion inh: 84; PglD inh: inactive

What do the screens show for `O=C(Nc1cc(Br)c(O)c(Br)c1)c1cccc(NC(=O)c2ccco2)c1`?
Casp6 inh: inactive; NSD2 inh: inactive; ALR inh: 98.4; CFTR F508del cor: inactive; Env fusion inh: inactive; PglD inh: inactive

How did COc1ccc2c(c1)c(CCN1C(=O)c3ccccc3C1=O)cn2C(=O)c1ccco1 do in these assays?
Casp6 inh: 38; NSD2 inh: inactive; ALR inh: inactive; CFTR F508del cor: inactive; PglD inh: inactive

Results for O=C(N/N=C/c1sc(N2CCOCC2)nc1-c1ccccc1)c1ccccc1Cl ?
NSD2 inh: inactive; ALR inh: inactive; CFTR F508del cor: inactive; Env fusion inh: inactive; PglD inh: inactive

What do the screens show for `Oc1ccc(-c2nc(-c3ccc(O)c(O)c3)cs2)cc1`?
NSD2 inh: inactive; ALR inh: 99; Env fusion inh: inactive; PglD inh: inactive

Results for NNC(=O)c1ccc(COc2cccc3ccccc23)o1 ?
Casp6 inh: inactive; NSD2 inh: inactive; ALR inh: inactive; CFTR F508del cor: inactive; Env fusion inh: inactive; PglD inh: inactive

How did O=C(c1ccc2c(c1)N(Cc1ccccc1)CCS2)N1CCCCC1 do in these assays?
Casp6 inh: inactive; ALR inh: 99; CFTR F508del cor: inactive; Env fusion inh: inactive; PglD inh: inactive

Results for Cc1ccc(NC(=O)CSc2nnc(CCC(=O)O)c(=O)[nH]2)cc1 ?
Casp6 inh: inactive; NSD2 inh: inactive; ALR inh: 98.4; CFTR F508del cor: inactive; Env fusion inh: inactive; PglD inh: inactive

Results for CC1CCN(CCCNC(=O)c2ccc(CSCc3cccc(Cl)c3)o2)CC1 ?
NSD2 inh: inactive; ALR inh: 99; Env fusion inh: inactive; PglD inh: inactive

How did N#Cc1c(NC(=O)CN2CCOCC2)oc(-c2ccccc2)c1-c1ccccc1 do in these assays?
NSD2 inh: inactive; ALR inh: 98.7; PglD inh: inactive

What do the screens show for `CCO/C=C1/C(=O)N(Cc2ccccc2)C(=O)c2ccccc21`?
Casp6 inh: 94; NSD2 inh: inactive; ALR inh: inactive; CFTR F508del cor: inactive; Env fusion inh: inactive

How did O=C(Nc1ccc(Cl)cc1)N[C@H]1CC[C@@H](CCn2cc(-c3ccccc3F)nn2)O[C@H]1CO do in these assays?
Casp6 inh: inactive; CFTR F508del cor: inactive; Env fusion inh: inactive; PglD inh: inactive

How did Cc1ccc(S(=O)(=O)N[C@@H]2C=C[C@H](CC(=O)NC3CCCCC3)O[C@@H]2CO)cc1 do in these assays?
Casp6 inh: inactive; CFTR F508del cor: inactive; Env fusion inh: inactive; PglD inh: inactive

How did COc1cc(C(=O)Sc2ccc(C)cc2)cc(OC)c1OC do in these assays?
NSD2 inh: inactive; ALR inh: inactive

Results for CCCCOC(=O)Sc1nc2ccccc2o1 ?
NSD2 inh: inactive; ALR inh: 93; Env fusion inh: inactive; PglD inh: inactive

What do the screens show for `CCOC(=O)C(=O)Nc1nccs1`?
Casp6 inh: inactive; NSD2 inh: inactive; CFTR F508del cor: inactive; Env fusion inh: inactive; PglD inh: inactive

What do the screens show for `COc1ccc(CCNC(=O)CSc2nn3c(=O)c(C)nnc3s2)cc1OC`?
Casp6 inh: inactive; NSD2 inh: inactive; ALR inh: inactive; CFTR F508del cor: inactive; Env fusion inh: inactive

What do the screens show for `O=C(C[C@@H]1CC[C@H]2[C@@H](COC[C@@H](O)CN2Cc2ccc(Oc3ccccc3)cc2)O1)N1CCN(c2ccccc2)CC1`?
Casp6 inh: inactive; CFTR F508del cor: inactive; Env fusion inh: 59[16.7 µM]; PglD inh: inactive

Screening results as filed in PubChem.
